In the library only some 3.8% were active in any assay of this set; here they are far more common.
S2 tox: Viability Counterscreen for Primary qHTS for Inhibitors of ATXN expression. S2 cells (HEK-293 line with an ATXN2-luciferase reporter) viability, CellTiter-Fluor protease fluorescence, 24 h. Potency, µM (top dose mostly 56.7 µM), hits mostly cytotoxic. hit rate 0.49% among 400,000. AID 651635, 2014; also: nearly all actives have a fitted effect of over 40% in size
A549 tox-1: Nrf2 qHTS screen for inhibitors: counterscreen for cytotoxicity; hit rate 0.16% among 390,000; A549 ARE-Fluc cells, CellTiter-Fluor viability, 18-24 h; Potency, µM (highest dose often 46 µM), inactives show top-dose activity change, negative = cytotoxicity, usual class: inhibitors; AID 504648, 2011; also: % is scaled to controls: 0 for no effect and ±100 for the full control effect
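Cytotoxicity counterscreen: CellTiter-Fluor fluorescence was measured in A549 ARE_Fluc cells after 18-24 h of compound exposure in a concentration series. The subsequent BugLite luminescent read reports ARE-luciferase activity.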
HepG2 tox: qHTS for Inhibitors of TGF-b: Cytotox Counterscreen | HepG2 CAGA-GFP viability, ATP luminescence, 18 h | Potency, µM (series often up to 46.1 µM), for inactives: at the top dose activity change, negative = cytotoxicity, usual class: cytotoxic | hit rate 0.76% among 410,000
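HepG2 CAGA-GFP cells (1000/well, DMEM with 1% FBS) received compound, then TGF-beta at 500 pg/mL final, and were incubated 18 hours at 37 degrees C. Viability was read by CellTiter-Glo luminescence. Media-only wells were set as complete cell-killing and DMSO as no toxicity.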
TGFb SMAD3 inh: qHTS for Inhibitors of TGF-b; hit rate 1.2% among 410,000; Potency, µM (titrated, usually from 46.1 µM), for inactives: top-dose activity, negative = inhibition, most hits filed as inhibitors; HepG2 CAGA-GFP TGF-b/SMAD3 reporter, GFP fluorescence, 18 h; TGF-beta stimulated, 500 pg/mL final; AID 588855, 2011; also: % is scaled to controls: 0 for no effect and ±100 for the full control effect; nearly all actives have a fitted effect of over 65% in size
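Using HEPG2 CAGA-GFP reporter cells at 1000 cells/well, we pinned test compounds, stimulated with recombinant TGF-beta (500 pg/mL final) and measured total well GFP after 18 h.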
ATXN2 expr inh: Primary qHTS for Inhibitors of ATXN expression; hit rate 0.72% among 360,000; Potency, µM (doses to about 57 µM), for inactives: top-dose activity change, negative = inhibition, hits mostly inhibitors; AID 1745845, 2022; HEK-293 ATXN2-luciferase reporter, luminescence, 24 h; also: % is scaled to controls: 0 for no effect and ±100 for the full control effect; nearly all actives have a fitted effect of over 55% in size
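qHTS (up to 57 uM final) was run with 24 h compound exposure of reporter cells at 37 °C. Each well was multiplexed: SteadyGlo luminescence measured ATXN2-luciferase expression after a fluorogenic Gly-Phe-AFC viability readout (25 uM final).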
Nrf2 inh: Nrf2 qHTS screen for inhibitors; Potency, µM (series often up to 46 µM), for the others: at the highest dose activity change, negative = inhibition, most hits filed as inhibitors; A549 ARE-Fluc reporter, luciferase luminescence, 18-24 h; AID 504444, 2011; hit rate 2.1% among 360,000; also: % is scaled to controls: 0 for no effect and ±100 for the full control effect; nearly all actives have a fitted effect of over 60% in size
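A549 ARE_Fluc cells, 5000/well, 5% FBS OPTI-MEM; compounds in dose-response, 18-24 h at 37 °C/5% CO2; CellTiter-Fluor viability read (Ex 405/Em 525), then BugLite luciferase luminescence = Nrf2 activity.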
FLuc counter 3: Nrf2 qHTS screen for inhibitors: Purified Fluc Biochemical Counterscreen for Hit Validation; shares compounds with Nrf2 inh; hit rate 4% among 1,400; Potency, µM (doses to about 57.5 µM), inactives show at the highest dose activity change, negative = inhibition, most hits filed as inhibitors; purified firefly luciferase, luminescence inhibition; also: % is scaled to controls: 0 for no effect and ±100 for the full control effect; nearly all actives have a fitted effect of over 65% in size
Target sequence (P08659 whole entry, looked up): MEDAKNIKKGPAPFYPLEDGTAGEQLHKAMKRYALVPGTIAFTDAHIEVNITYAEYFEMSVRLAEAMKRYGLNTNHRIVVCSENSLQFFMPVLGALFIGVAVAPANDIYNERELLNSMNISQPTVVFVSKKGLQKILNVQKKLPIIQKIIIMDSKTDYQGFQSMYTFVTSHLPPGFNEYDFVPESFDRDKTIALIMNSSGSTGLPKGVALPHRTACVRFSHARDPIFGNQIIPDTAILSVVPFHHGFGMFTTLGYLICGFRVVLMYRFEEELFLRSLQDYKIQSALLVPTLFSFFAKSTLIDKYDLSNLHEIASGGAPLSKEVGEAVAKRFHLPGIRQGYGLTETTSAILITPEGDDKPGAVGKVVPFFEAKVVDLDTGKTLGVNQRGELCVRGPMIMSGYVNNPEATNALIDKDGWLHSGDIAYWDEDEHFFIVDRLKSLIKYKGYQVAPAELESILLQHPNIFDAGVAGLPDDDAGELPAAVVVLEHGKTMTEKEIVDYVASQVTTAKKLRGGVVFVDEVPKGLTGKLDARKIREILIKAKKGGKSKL
A549 tox-2: Nrf2 qHTS screen for inhibitors: A549 ARE-Fluc Cytotoxicity Counterscreen for Hit Validation; shares compounds with Nrf2 inh; A549 ARE-Fluc cells, cytotoxicity counterscreen; Potency, µM (series often up to 46.1 µM), for the others: at the top dose activity change, negative = cytotoxicity, usual class: inhibitors; hit rate 2% among 1,400; AID 720523, 2013;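 also: cells exposed to compounds for 18 to 24 hours; % is scaled to controls: 0 for no effect and ±100 for the full control effect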
Nrf2 ARE inh: Nrf2 qHTS screen for inhibitors: Nrf2 A549 ARE-Fluc Confirmation Assay for Hit Validation. shares compounds with Nrf2 inh. Potency, µM (highest dose often 46.1 µM), for inactives: top-dose activity change, negative = inhibition, actives largely listed as inhibitors. A549 ARE-firefly luciferase reporter, luminescence. AID 720524, 2013. hit rate 74% among 1,400; also: % is scaled to controls: 0 for no effect and ±100 for the full control effect; nearly all actives have a fitted effect of over 65% in size
An asterisk follows results filed as active; i = inactive; ? = inconclusive; . = no result given. Calls follow the shape of the dose curve; as a rule, active = well fitted curve in the direction sought with a large enough effect; inconclusive = small, poorly fitted or top-dose-only effect, or another doubt; inactive = no such curve, though single readings can be large; an effect the other way counts as inactive or inconclusive. Potency is read from the fitted curve at half-maximal effect.

SMILES	S2 tox	A549 tox-1	HepG2 tox	TGFb SMAD3 inh	ATXN2 expr inh	Nrf2 inh	FLuc counter 3	A549 tox-2	Nrf2 ARE inh
O=C(Nc1ccc(S(=O)(=O)N2CCCCC2)cc1)c1ccc(CN2CCOCC2)cc1	?	-4.0%	-31.2%	?	?	4.61µM*	-0.9%	1.6%	7.31µM*
CC(C)CC[n+]1ccccc1/C=C/c1ccc(N(C)C)cc1	?	?	-21.7%	32.8%	?	7.31µM*	2.2%	?	5.8µM*
Nc1nc(Cl)cc(N2CCC(c3cc(-c4ccc(Cl)cc4)n[nH]3)CC2)n1	?	?	11.2µM*	11.2µM*	25.1µM*	8.2µM*	-19.2%	-21.4%	18.4µM*
COc1ccc(C(=O)OCC(=O)c2ccc(CNC(C)=O)s2)cc1	i	0.1%	-12.8%	9.0%	34.9%	11.3%	.	.	.
CC(=O)c1ccc(N2CCN(S(=O)(=O)c3ccc4c(c3)CC(C)N4C(=O)C3CC3)CC2)cc1 (stereo not given)	?	-17.0%	0.0%	-4.8%	-19.1%	5.8µM*	-0.2%	-15.0%	3.66µM*
Cc1ccccc1N1CCN(CCC(=O)Nc2ccc(F)cc2)CC1	i	-6.1%	-20.4%	-3.9%	.	-10.4%	.	.	.
COc1cc(OC)c(/C=C/c2ccc3ccccc3n2)c(OC)c1	.	.	-32.8%	?	.	.	-23.7%	?	6.51µM*
CC1(c2ccc3ccccc3c2)NC(=O)N(CC(=O)N2CCN(Cc3ccc(C#N)cc3)CC2)C1=O (stereo not given)	?	-14.3%	-31.3%	-12.4%	-30.6%	0.411µM*	0.1%	1.8%	0.82µM*
CCOc1ccc(S(=O)(=O)N(C)c2ccc(OCC(=O)Nc3nc4ccccc4s3)cc2)cc1	i	-11.8%	-28.9%	?	-13.4%	2.31µM*	1.5%	-2.3%	9.2µM*
Cc1cc(C)cc(NC(=S)NC(=O)C2CC2)c1	i	6.5%	-26.4%	-29.4%	10.9%	1.3%	.	.	.
Cc1ccc(NC(=O)c2c(NC(=O)c3ccccc3)sc3c2CCC3)cc1	i	0.8%	5.6%	-1.3%	9.3%	11.0%	.	.	.
CCN1/C(=C/c2ccc3cc(C)ccc3[n+]2CC)Sc2ccccc21	.	?	-84.2%	131.7%	.	0.731µM*	-1.6%	5.8µM*	.
O=C(C1CCCN(S(=O)(=O)c2cccc3nsnc23)C1)N1CCCCCC1 (stereo not given)	?	0.7%	-0.7%	1.2%	-9.6%	-15.5%	.	.	.
C[n+]1c2n(c3ccccc31)N=C(c1ccccc1)CS2	i	?	-40.1%	?	?	3.66µM*	0.0%	-9.5%	.
COc1ccc(-n2c(=O)c3ccc(C(=O)NCc4ccc(C)cc4)cc3n(Cc3ccc(Cl)cc3)c2=O)cc1	i	1.5%	1.4%	8.9%	12.0%	9.6%	.	.	.
COc1cccc(N=Nc2ccc3cccnc3c2O)c1	.	-19.0%	-10.3%	?	.	-23.6%	.	.	.
O=C(/C=C/c1ccco1)Oc1cccc2cccnc12	?	-0.6%	-47.1%	?	-37.7%	0.2%	.	.	.
COc1ccc(CCNC(=O)C2CCN(C(=O)c3ccc([N+](=O)[O-])cc3)CC2)cc1	i	10.6%	2.5%	-11.9%	-17.9%	-7.7%	.	.	.
COc1cccc(C(=O)N2CCN(c3ccc(N4CCOCC4)nn3)CC2)c1	i	6.9%	-1.4%	7.9%	-0.2%	1.7%	.	.	.
CCCC(=O)Nc1nc(C)c(-c2csc(Nc3ccc(Cl)cc3)n2)s1	i	?	-9.2%	-11.2%	-18.4%	7.31µM*	16.9µM*	-16.6%	?
O=[N+]([O-])c1ccc(O)c(-c2nc(-c3ccccc3)c(-c3cccs3)[nH]2)c1	?	.	-52.5%	-17.0%	-8.8%	3.66µM*	-16.0%	?	20.6µM*
CCCSc1ncc(Cl)c(C(=O)Nc2ccc(S(=O)(=O)N(C)c3ccccc3)cc2)n1	.	-7.9%	-12.4%	.	.	-27.9%	.	.	.
COc1ccc(Cl)cc1NC(=O)CSC1=Nc2ccccc2C2=NC(CCC(=O)NCc3ccc(F)cc3)C(=O)N12 (stereo not given)	.	?	-16.7%	-23.6%	.	3.66µM*	3.5%	?	14.6µM*
O=C(Nc1nnc(-c2ccc3c(c2)CCCC3)o1)c1c(F)cccc1F	i	-6.4%	-11.5%	3.2%	-2.4%	12.7%	.	.	.
OCC[n+]1ccc(/C=C/c2c[nH]c3ccccc23)cc1	i	?	-6.3%	105.6%	-5.6%	6.51µM*	0.5%	?	8.2µM*
SMILES	S2 tox	A549 tox-1	HepG2 tox	TGFb SMAD3 inh	ATXN2 expr inh	Nrf2 inh	FLuc counter 3	A549 tox-2	Nrf2 ARE inh
CCCC(=O)NC(NC(=S)Nc1ccc(N=Nc2ccccc2)cc1)C(Cl)(Cl)Cl (stereo not given)	.	?	-57.0%	?	?	8.2µM*	-20.9%	?	7.31µM*
Cc1ccc(Cl)cc1N1CCN(C(=O)CSc2nnc3n2C(C)(C)Cc2ccccc2-3)CC1	?	?	-11.6%	-7.8%	?	6.51µM*	-0.4%	?	6.51µM*
O=C(NCCN1CCC(n2c(=O)[nH]c3ccccc32)CC1)c1ccc(Cl)cc1	i	.	.	.	-33.9%	.	.	.	.
Cc1nc2ccc(NC(=O)c3cccs3)cc2c(=O)n1Cc1ccc(Cl)cc1	?	?	-29.8%	?	14.1µM*	4.61µM*	-10.6%	?	16.4µM*
CCCC(CCC)C(=O)Nc1ccc2c(c1)N(C(=O)CCN1CCN(C)CC1)c1ccccc1CC2	?	-10.7%	-0.8%	21.0%	-27.6%	9.0%	.	.	.
CC(C)[C@H](NC(=O)c1ccco1)C(=O)Nc1ccc(OC(F)F)cc1	i	6.3%	5.8%	-5.9%	0.1%	3.5%	.	.	.
COc1cccc(C(=O)Nc2c(C(=O)NC(C)(C)C)oc3ccccc23)c1	i	5.8%	-25.2%	-2.4%	-25.1%	?	1.3%	-13.5%	-15.5%

Bioassay records from PubChem BioAssay.
